Reference: PubChem BioAssay AID1159580 (chemical genetic matrix, 2015)
In all, about 5,500 compounds went through this assay and about 2,000 (36%) were called active. Roughly 18% stayed inconclusive and do not appear here. The list shows a part of the results. Values without a mark were called inactive. Cut-off read from the data, not from the text of the source: active = normalized growth mostly below about 0.91 (no sharp cut-off); inconclusive = no clear call, values can overlap the other calls; inactive = mostly above about 0.92.

Experiment: chemical genetic growth profiling, strain panel (AID 1159580);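 note: tested at 20 µM; growth read once vehicle control cultures reached saturation at 30 °C; 1 = growth at the plate median or of vehicle wells; lower values mean less growth of the strain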
Settings: growth OD

Question: What does the source list for C#CCCCCCCCCCCCC(O)CC(O)CO (configuration not stated)?
Answer: normalized growth (S. cerevisiae deletion strains, locus YJR075W, strain HOC1, hits give low values): 0.987; normalized growth (S. cerevisiae deletion strains, locus YKL009W, strain mrt4, hits give low values): 1; normalized growth (S. cerevisiae deletion strains, locus YKL068W, hits give low values): 1.01; normalized growth (S. cerevisiae deletion strains, locus YKL085W, strain MDH1 (second series), hits give low values): 1.01; normalized growth (S. cerevisiae deletion strains, locus YKL085W, strain MDH1, hits give low values): 1.01; normalized growth (S. cerevisiae deletion strains, locus YKL160W, strain elf1, hits give low values): 0.97; normalized growth (S. cerevisiae deletion strains, locus YKL190W, strain CNB1, hits give low values): 0.999; normalized growth (S. cerevisiae deletion strains, locus YKR001C, strain vps1, hits give low values): 1; normalized growth (S. cerevisiae deletion strains, locus YKR026C, strain gcn3, hits give low values): 0.982; normalized growth (S. cerevisiae deletion strains, locus YKR091W, strain srl3, hits give low values): 0.979; normalized growth (S. cerevisiae deletion strains, locus YLL001W, strain dnm1, hits give low values): 0.961; normalized growth (S. cerevisiae deletion strains, locus YLL026W, hits give low values): 0.993; normalized growth (S. cerevisiae deletion strains, locus YLL041C, strain sdh2, hits give low values): 0.986; normalized growth (S. cerevisiae deletion strains, locus YLR027C, strain aat2, hits give low values): 0.986; normalized growth (S. cerevisiae deletion strains, locus YLR039C, strain RIC1, hits give low values): 1.08; normalized growth (S. cerevisiae deletion strains, locus YLR058C, strain SHM2, hits give low values): 1; normalized growth (S. cerevisiae deletion strains, locus YLR102C, strain apc9, hits give low values): 1.01; normalized growth (S. cerevisiae deletion strains, locus YLR113W, strain HOG1, hits give low values): 0.832 (active); normalized growth (S. cerevisiae deletion strains, locus YLR221C, strain rsa3, hits give low values): 0.974; normalized growth (S. cerevisiae deletion strains, locus YLR258W, strain gsy2, hits give low values): 0.99; normalized growth (S. cerevisiae deletion strains, locus YLR262C, strain YPT6 (second series), hits give low values): 0.966; normalized growth (S. cerevisiae deletion strains, locus YLR262C, strain YPT6, hits give low values): 1.07; normalized growth (S. cerevisiae deletion strains, locus YLR268W, strain sec22, hits give low values): 1; normalized growth (S. cerevisiae deletion strains, locus YLR320W, strain mms22, hits give low values): 0.946; normalized growth (S. cerevisiae deletion strains, locus YLR330W, strain CHS5, hits give low values): 0.99; normalized growth (S. cerevisiae deletion strains, locus YLR342W, strain FKS1 (second series), hits give low values): 0.975; normalized growth (S. cerevisiae deletion strains, locus YLR342W, strain FKS1, hits give low values): 0.985; normalized growth (S. cerevisiae deletion strains, locus YLR357W, strain rsc2, hits give low values): 0.954; normalized growth (S. cerevisiae deletion strains, locus YLR370C, strain arc18, hits give low values): 0.985; normalized growth (S. cerevisiae deletion strains, locus YLR371W, strain rom2, hits give low values): 1.01; normalized growth (S. cerevisiae deletion strains, locus YLR384C, strain iki3, hits give low values): 0.98; normalized growth (S. cerevisiae deletion strains, locus YLR418C, strain cdc73, hits give low values): 1.02; normalized growth (S. cerevisiae deletion strains, locus YML016C, strain PPZ1, hits give low values): 1; normalized growth (S. cerevisiae deletion strains, locus YML032C, strain rad52, hits give low values): 1.02; normalized growth (S. cerevisiae deletion strains, locus YML120C, strain ndi1, hits give low values): 0.986; normalized growth (S. cerevisiae deletion strains, locus YML124C, strain tub3, hits give low values): 1.01; normalized growth (S. cerevisiae deletion strains, locus YMR058W, strain fet3, hits give low values): 0.991; normalized growth (S. cerevisiae deletion strains, locus YMR078C, strain ctf18, hits give low values): 1; normalized growth (S. cerevisiae deletion strains, locus YMR125W, strain sto1, hits give low values): 0.967; normalized growth (S. cerevisiae deletion strains, locus YMR129W, hits give low values): 0.988; normalized growth (S. cerevisiae deletion strains, locus YMR205C, strain PFK2, hits give low values): 0.962; normalized growth (S. cerevisiae deletion strains, locus YMR223W, strain ubp8, hits give low values): 1.01; normalized growth (S. cerevisiae deletion strains, locus YMR231W, strain pep5, hits give low values): 0.974; normalized growth (S. cerevisiae deletion strains, locus YMR263W, strain SAP30, hits give low values): 1; normalized growth (S. cerevisiae deletion strains, locus YMR307W, strain GAS1, hits give low values): 1.19; normalized growth (S. cerevisiae deletion strains, locus YNL067W, strain RPL9B, hits give low values): 0.987; normalized growth (S. cerevisiae deletion strains, locus YNL071W, strain lat1, hits give low values): 0.988; normalized growth (S. cerevisiae deletion strains, locus YNL128W, strain TEP1, hits give low values): 1.01; normalized growth (S. cerevisiae deletion strains, locus YNL153C, strain GIM3, hits give low values): 1; normalized growth (S. cerevisiae deletion strains, locus YNL183C, strain NPR1, hits give low values): 0.774 (active); normalized growth (S. cerevisiae deletion strains, locus YNL209W, strain ssb2, hits give low values): 0.996; normalized growth (S. cerevisiae deletion strains, locus YNL233W, strain BNI4, hits give low values): 0.991; normalized growth (S. cerevisiae deletion strains, locus YNL248C, strain rpa49, hits give low values): 0.97; normalized growth (S. cerevisiae deletion strains, locus YNL250W, strain rad50, hits give low values): 1.03; normalized growth (S. cerevisiae deletion strains, locus YNL271C, strain bni1, hits give low values): 1.02; normalized growth (S. cerevisiae deletion strains, locus YNL298W, strain CLA4, hits give low values): 1.01; normalized growth (S. cerevisiae deletion strains, locus YNL307C, strain MCK1, hits give low values): 0.98; normalized growth (S. cerevisiae deletion strains, locus YNL322C, strain KRE1 (second series), hits give low values): 0.978; normalized growth (S. cerevisiae deletion strains, locus YNL322C, strain KRE1, hits give low values): 1; normalized growth (S. cerevisiae deletion strains, locus YNR049C, strain mso1, hits give low values): 0.992; normalized growth (S. cerevisiae deletion strains, locus YNR052C, strain pop2, hits give low values): 1.01; normalized growth (S. cerevisiae deletion strains, locus YOL006C, strain TOP1, hits give low values): 0.96; normalized growth (S. cerevisiae deletion strains, locus YOL012C, strain htz1): 0.976; normalized growth (S. cerevisiae deletion strains, locus YOL147C, strain pex11, hits give low values): 1; normalized growth (S. cerevisiae deletion strains, locus YOR001W, strain rrp6, hits give low values): 0.998; normalized growth (S. cerevisiae deletion strains, locus YOR061W, strain CKA2, hits give low values): 0.921; normalized growth (S. cerevisiae deletion strains, locus YOR069W, strain VPS5, hits give low values): 1; normalized growth (S. cerevisiae deletion strains, locus YOR070C, strain gyp1, hits give low values): 0.977; normalized growth (S. cerevisiae deletion strains, locus YOR080W, strain dia2, hits give low values): 0.994; normalized growth (S. cerevisiae deletion strains, locus YOR083W, strain WHI5, hits give low values): 0.95; normalized growth (S. cerevisiae deletion strains, locus YOR106W, strain vam3, hits give low values): 0.977; normalized growth (S. cerevisiae deletion strains, locus YOR136W, strain idh2, hits give low values): 0.998; normalized growth (S. cerevisiae deletion strains, locus YOR144C, strain elg1, hits give low values): 1.01; normalized growth (S. cerevisiae deletion strains, locus YOR184W, strain ser1, hits give low values): 1.01; normalized growth (S. cerevisiae deletion strains, locus YOR231W, strain MKK1, hits give low values): 0.851 (active); normalized growth (S. cerevisiae deletion strains, locus YOR265W, strain rbl2, hits give low values): 0.99; normalized growth (S. cerevisiae deletion strains, locus YOR270C, strain vph1, hits give low values): 0.944; normalized growth (S. cerevisiae deletion strains, locus YOR290C, strain snf2, hits give low values): 0.948; normalized growth (S. cerevisiae deletion strains, locus YOR316C, strain cot1, hits give low values): 1.01; normalized growth (S. cerevisiae deletion strains, locus YPL051W, strain arl3, hits give low values): 0.989; normalized growth (S. cerevisiae deletion strains, locus YPL055C, strain LGE1, hits give low values): 0.994; normalized growth (S. cerevisiae deletion strains, locus YPL078C, strain atp4, hits give low values): 0.981; normalized growth (S. cerevisiae deletion strains, locus YPL106C, strain sse1, hits give low values): 0.981; normalized growth (S. cerevisiae deletion strains, locus YPL240C, strain hsp82, hits give low values): 0.998; normalized growth (S. cerevisiae deletion strains, locus YPL241C, strain CIN2, hits give low values): 1; normalized growth (S. cerevisiae deletion strains, locus YPL256C, strain CLN2, hits give low values): 0.881; normalized growth (S. cerevisiae deletion strains, locus YPR119W, strain clb2, hits give low values): 1.01; normalized growth (S. cerevisiae deletion strains, locus YPR141C, strain kar3, hits give low values): 1.04; normalized growth (S. cerevisiae deletion strains, locus YPR163C, strain tif3, hits give low values): 0.997; normalized growth (S. cerevisiae deletion strains, locus YPR167C, strain met16, hits give low values): 1.01; normalized growth (S. cerevisiae deletion strains, strain wtn01, hits give low values): 1.01; normalized growth (S. cerevisiae strains, strain wild type, hits give low values): 0.992
